Columns and labels:
Type in all cases: functional
Plasmodium falciparum [1] = assay: GSK_TCMDC: Inhibition of Plasmodium falciparum 3D7 in whole red blood cells, using parasite LDH activity as an index of growth. Test compounds present at 2uM
Plasmodium falciparum [2] = assay: GSK_TCMDC: Inhibition of Plasmodium falciparum Dd2 in whole red blood cells, using parasite LDH activity as an index of growth. Test compounds present at 2uM
HepG2 = assay: GSK_TCMDC: Percent inhibition of human HepG2 cell line. Test compounds present at 10uM.

Row | SMILES | Inhibition (Plasmodium falciparum [1]) | Inhibition (Plasmodium falciparum [2]) | Inhibition (HepG2)
1 | CCN(CC)CCNC(=O)c1ccc(NC(=O)c2cc3c(C)nn(-c4ccc(Cl)cc4)c3s2)cc1.Cl | 95% | 78% | 24%
2 | CC(C)N1CCC(N(Cc2ccc(-c3ccc(C(F)(F)F)cc3)cc2)C(=O)CCCn2c(CCc3cccc(F)c3F)nc(=O)c3ccccc32)CC1.O=C(O)C(O)C(O)C(=O)O | 89% | 60% | 45%
3 | COc1ccc(C(=O)NCC(C)(C)c2nc(-c3ccc(Cl)c(O)c3)c(-c3ccncc3)[nH]2)cc1OCCN(C(C)C)C(C)C.Cl | 100% | 96% | 62%
4 | COc1cc(Nc2nccc(N3CCC(NC(=O)Nc4cccc(C(C)=O)c4)C3)n2)cc(OC)c1OC (stereo not given) | 91% | 34% | 8%
5 | O=C(CSc1nn(-c2ccccc2)c(=S)s1)c1c[nH]c2ccccc12 | 93% | 68% | 0%
6 | O=C1Nc2cccc3c2C1(CCCN1CCC(c2c[nH]c4cc(C(F)(F)F)ccc24)CC1)CCC3 (stereo not given) | 89% | 37% | 91%
7 | COc1ccc(C2CCC(NCCCCNC(=O)c3ccc(NC(=O)c4ccc(Cl)cc4)cc3)CC2)cc1 (stereo not given) | 99% | 7% | 23%
8 | Cc1ccc(C)c(Cn2ccc3nc(N)nc(N)c32)c1 | 97% | 3% | 65%
9 | Cc1[nH]c(C)c(-c2ccc(Oc3cccc(Cl)c3)cc2)c(=O)c1Cl | 99% | 97% | 40%
10 | CN1CCC(C(=O)Nc2cccc(-c3ccc(-c4nc5ccccc5[nH]4)cc3)c2)CC1 | 82% | 15% | 7%
